Among the data in PubChem BioAssay (NCI) are growth values, retold here.

Test systems include DU-145 prostate; K-562 leukemia; MALME-3M melanoma; RXF 393 renal; SF-268 CNS; SF-295 CNS; SF-539 CNS; UACC-257 melanoma; M14 melanoma; HCT-15 colon; HT29 colon; SNB-75 CNS; U251 CNS; PC-3 prostate; SK-MEL-5 melanoma; LOX IMVI melanoma; SK-MEL-28 melanoma; MDA-MB-231 breast; SNB-19 CNS; UACC-62 melanoma.
Assay in all cases: NCI-60 one-dose screen, 48 h (100 = growth as untreated, 0 = no growth, -100 = all killed)
Holding throughout (settings): 10 µM unless noted

Each structure is given as a SMILES string. About 83,000 compounds went through this panel and 20% of them were active in at least one assay; those are over-represented in the sample as a whole.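 Method: cells in 96-well plates; compound added at one concentration; 48 h incubation; percent growth measured; values under 10 scored active.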 Unmarked numbers belong to inactive results. Activity calls are given as the source filed them.

Take `Nc1c(C(=O)Nc2ccccc2Cl)sc2nc3c(cc12)CCCCCC3`: the growth is 56.3% in the assay on DU-145 prostate; 23.3% with K-562 leukemia; -13.3% (active) with MALME-3M melanoma; -34.6% (active) in the assay on RXF 393 renal; 38.4% with SF-268 CNS; 36.6% in the assay on SF-295 CNS. In addition, the growth with SF-539 CNS is 14.3%; in the assay with UACC-257 melanoma it was 58.4%; with M14 melanoma it was 34.5%; with HCT-15 colon, 25.8%; in the assay with HT29 colon, 9.39% (active); with SNB-75 CNS, -20.3% (active). The growth with U251 CNS is 42%; in the assay on PC-3 prostate it was 77.5%; in the assay on SK-MEL-5 melanoma it was 32.6%; in the assay with LOX IMVI melanoma, 51%; in the assay with SK-MEL-28 melanoma, 57.9%.

With `CCN(CC)c1ccc(CNc2cc(C)nc3ccc(OC)cc23)cc1`, the growth in the assay on DU-145 prostate was 58.7%; in the assay on K-562 leukemia it was -35.6% (active); in the assay on MALME-3M melanoma, -77.5% (active); in the assay on RXF 393 renal, 77%; in the assay with SF-268 CNS it was 72.7%; in the assay on SF-295 CNS, 16.5%. Moreover, the growth with SF-539 CNS was 76%; in the assay with UACC-257 melanoma it was 18.7%; in the assay with M14 melanoma, 48.8%; in the assay with HCT-15 colon, 79.1%; with HT29 colon it was 9.05% (active); in the assay with SNB-75 CNS, 65.8%. In addition, the growth was 25% in the assay on U251 CNS; 28.5% in the assay with PC-3 prostate; 39% in the assay on SK-MEL-5 melanoma; 24.7% with LOX IMVI melanoma; 96.6% in the assay with SK-MEL-28 melanoma.

On to `Cc1ccc(Nc2c(C(N)=O)cnc3ccc(-c4csc(N)n4)cc23)cc1`, for which the growth in the assay with DU-145 prostate was 103%; in the assay with K-562 leukemia, 113%; in the assay with MDA-MB-231 breast, 98.8%; in the assay on RXF 393 renal, 98.3%; in the assay with SF-268 CNS, 106%; with SF-295 CNS, 98.7%. The growth in the assay on SF-539 CNS is 92%; in the assay on UACC-257 melanoma it was 101%; in the assay on M14 melanoma it was 98.6%; in the assay with HCT-15 colon it was 98.7%; with HT29 colon it was 103%; in the assay on SNB-75 CNS it was 96.9%. The growth is 102% in the assay with SNB-19 CNS; 97.6% in the assay on PC-3 prostate; 96.7% with SK-MEL-5 melanoma; 102% in the assay on UACC-62 melanoma; 96.2% in the assay with LOX IMVI melanoma; 101% in the assay with SK-MEL-28 melanoma.

For the compound `CCCCN(CC)CCCCCCCCCCN1CCCc2cc(OC)ccc21`, the growth with DU-145 prostate was 48.5%; in the assay with K-562 leukemia, -38.7% (active); in the assay on MALME-3M melanoma, -28.6% (active); with RXF 393 renal, 92.7%; in the assay on SF-268 CNS, 49.7%; with SF-295 CNS, 43.5%. Moreover, the growth with SF-539 CNS is 93.1%; in the assay on UACC-257 melanoma, 103%; in the assay on M14 melanoma it was 88.2%; in the assay with HCT-15 colon, 38.1%; in the assay on HT29 colon it was 19.2%; with SNB-75 CNS, 93.2%. Also, the growth is 87.4% in the assay with U251 CNS; 29.9% in the assay with PC-3 prostate; 92.1% in the assay on SK-MEL-5 melanoma; 15% in the assay with LOX IMVI melanoma; 119% in the assay with SK-MEL-28 melanoma.

For the compound `CC(=O)OCC1OC(OC2=C(CC=C(Cl)Cl)C(=O)c3ccccc3C2=O)C(OC(C)=O)C(OC(C)=O)C1OC(C)=O` (configuration not stated), the growth in the assay with DU-145 prostate is 104%; in the assay with K-562 leukemia, -12.5% (active); with MALME-3M melanoma it was 51.6%; in the assay with MDA-MB-231 breast it was 69.5%; in the assay on SF-268 CNS, 88.8%; in the assay with SF-539 CNS, 90.5%. Also, the growth with UACC-257 melanoma was 94%; with M14 melanoma, 110%; in the assay on HCT-15 colon, 56.9%; in the assay on HT29 colon, 90.8%; with SNB-75 CNS it was 71.1%; in the assay on SNB-19 CNS, 99.3%. In addition, the growth in the assay on PC-3 prostate was 47.4%; in the assay on SK-MEL-5 melanoma it was 66.3%; in the assay with UACC-62 melanoma, 86.1%; with LOX IMVI melanoma, 39.9%; with SK-MEL-28 melanoma, 91.4%.

For the compound `CCCCCCCCCCCCN1CCCC(C)C1` (configuration not stated), the growth was 95.2% in the assay with DU-145 prostate; 19.2% in the assay on K-562 leukemia; 107% with MALME-3M melanoma; 55.8% with MDA-MB-231 breast; 89.7% in the assay on SF-268 CNS; 86.4% in the assay on SF-539 CNS. The growth in the assay on UACC-257 melanoma was 88.3%; with M14 melanoma, 82.7%; in the assay on HCT-15 colon it was 61.8%; in the assay on HT29 colon, 24%; in the assay with SNB-75 CNS, 73.4%; in the assay with SNB-19 CNS it was 101%. The growth is 67.4% in the assay on PC-3 prostate; 68.4% with SK-MEL-5 melanoma; 108% in the assay on UACC-62 melanoma; 56.4% in the assay on LOX IMVI melanoma; 90% in the assay on SK-MEL-28 melanoma.

With `O=C(O)C(O)C(O)C(=O)O.[NH-]C1CCCCC1[NH-].[Pt+2]` (configuration not stated), the growth in the assay on DU-145 prostate was 107%; with K-562 leukemia, 105%; in the assay with MALME-3M melanoma it was 127%; with MDA-MB-231 breast, 98.7%; in the assay on SF-268 CNS it was 104%; with SF-539 CNS, 105%. For the same compound, the growth in the assay on UACC-257 melanoma is 122%; with HCT-15 colon, 103%; in the assay with HT29 colon, 111%; with SNB-75 CNS, 80.8%; with SNB-19 CNS, 101%; in the assay on PC-3 prostate it was 106%. Further, the growth in the assay with SK-MEL-5 melanoma is 103%; in the assay on UACC-62 melanoma, 100%; in the assay with LOX IMVI melanoma, 112%; in the assay on SK-MEL-28 melanoma, 95.1%.

For `C#Cc1nc2ccccc2c(=O)[nH]1`, the growth in the assay on DU-145 prostate was -41.8% (active); with K-562 leukemia, -24.6% (active); in the assay on MALME-3M melanoma, -64.2% (active); in the assay on MDA-MB-231 breast, -57.5% (active); in the assay with SF-268 CNS, -70.4% (active); with SF-295 CNS, 41.3%. The growth in the assay with SF-539 CNS is -70.1% (active); in the assay with UACC-257 melanoma it was -21.6% (active); in the assay with M14 melanoma it was -11.2% (active); in the assay on HCT-15 colon it was -47% (active); with HT29 colon, -55.2% (active); with SNB-75 CNS, -56.1% (active). Besides, the growth in the assay with SNB-19 CNS was 69.2%; in the assay with PC-3 prostate it was -38.2% (active); with SK-MEL-5 melanoma it was -34.6% (active); in the assay on UACC-62 melanoma, -77.2% (active); in the assay on LOX IMVI melanoma, -69.4% (active); in the assay on SK-MEL-28 melanoma, -64.8% (active).
